# Compounds with a hit are over-represented: about 4.3% of the library has one in this group of screens.
# ADAM10 inh: inhibits human ADAM10. recombinant ADAM10, EDANS/DABCYL FRET peptide cleavage, 3 h. O14672. inhibition, % at 7 µM. actives 0.62% (n = 370,000). AID 720582;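 active means inhibition above a per-campaign cutoff equal to the mean of compounds falling between control-based bounds plus 3 SD, cut at about 20% in these data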
# FAS-TE inh: blocks the thioesterase domain of human fatty acid synthase; P49327; recombinant FAS-TE, OMFH fluorogenic substrate, fluorescence endpoint; inhibition, % at 15 µM; actives 0.67% (n = 360,000); AID 602261;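 active means compounds whose normalised, plate-corrected inhibition of enzyme fluorescence in the single-dose primary screen is 50% or more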
# NR3A LBD binder: NR3A (human) ligand-binding domain modulation; NR3A LBD differential scanning fluorimetry, Tm shift; 0% = protein alone, 100% = glycine-bound protein; Tm shift relative to glycine control, % at 25 µM; actives 2.5% (n = 340,000);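 active means melting temperature shift of at least 10% of the positive control shift, at one fixed dose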
# sPLA2-III inh: Blocks human group III sPLA2 activity; Q9NZ20; QFRET BODIPY PC-A2 liposome hydrolysis, fluorescence; inhibition, % at 12.2 µM; actives 0.56% (n = 370,000); AID 743126;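 active means inhibition above mean plus 3 SD of compounds lying within the high and low control bounds, cut at about 19% in these data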
# ADAM17 inh: ADAM17 inhibition, QFRET primary screen; actives 0.83% (n = 370,000); recombinant ADAM17, EDANS/DABCYL FRET peptide cleavage; inhibition, % at 6.95 µM; P78536;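 active means inhibition above the mean of compounds lying between control limits plus 3 SD, set per campaign, cut at about 8.5% in these data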
# Target sequence (P78536 215-824 limits assumed): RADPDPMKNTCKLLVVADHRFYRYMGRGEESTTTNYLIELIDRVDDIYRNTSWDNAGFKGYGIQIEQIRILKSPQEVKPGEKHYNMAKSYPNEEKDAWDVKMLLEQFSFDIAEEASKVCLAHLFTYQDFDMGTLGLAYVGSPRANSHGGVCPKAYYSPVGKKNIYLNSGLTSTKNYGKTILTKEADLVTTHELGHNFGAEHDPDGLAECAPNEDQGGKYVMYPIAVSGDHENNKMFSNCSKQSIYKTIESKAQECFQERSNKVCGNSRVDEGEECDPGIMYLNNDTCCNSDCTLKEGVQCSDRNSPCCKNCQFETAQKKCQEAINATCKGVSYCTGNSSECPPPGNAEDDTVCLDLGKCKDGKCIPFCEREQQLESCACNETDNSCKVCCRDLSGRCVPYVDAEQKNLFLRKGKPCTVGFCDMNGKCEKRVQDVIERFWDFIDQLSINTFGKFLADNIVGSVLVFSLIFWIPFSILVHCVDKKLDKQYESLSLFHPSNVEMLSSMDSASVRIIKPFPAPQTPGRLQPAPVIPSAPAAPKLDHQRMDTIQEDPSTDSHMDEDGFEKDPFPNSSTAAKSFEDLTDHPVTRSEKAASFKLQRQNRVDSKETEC
# ADAM10 ctr: inhibits human ADAM10 in ADAM17 exosite counter-screen | shares compounds with ADAM17 inh | recombinant ADAM10, EDANS/DABCYL FRET peptide cleavage, 3 h | inhibition, % at 6.95 µM | actives 47% (n = 2,900) | AID 743256;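 active means mean inhibition over the triplicate runs exceeds the activity threshold set in the earlier primary screen, cut at about 20% in these data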
# ADAM17 confirm: confirmation of inhibitors of human ADAM17. shares compounds with ADAM17 inh. recombinant ADAM17, EDANS/DABCYL QFRET peptide cleavage. inhibition, % at 6.95 µM. actives 65% (n = 2,900). AID 743257;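 active means mean inhibition across replicates above the hit cutoff set in the primary screen, cut at about 8.5% in these data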
# A number is an active result; i = inactive; nt = no result given.
SMILES,ADAM10 inh,FAS-TE inh,NR3A LBD binder,sPLA2-III inh,ADAM17 inh,ADAM10 ctr,ADAM17 confirm
CC1(Cc2ccccc2Cl)C(=O)Nc2ccc(OC(F)(F)F)cc21 (configuration not stated),i,i,nt,i,13,21,13
CN(Cc1ccccc1)S(=O)(=O)c1cccc(C(=O)OCc2ccccc2)c1,i,nt,nt,i,i,nt,nt
O=C(Nc1ccccc1C(F)(F)F)OC1CCC12CCC(c1ccccc1)CC2 (configuration not stated),i,nt,nt,i,i,nt,nt
CCCCC(=O)Nc1cccc(-c2csc(-c3ccccc3)n2)c1,i,i,i,i,8.9,22,17
CCOC(=O)C1(CC2CCCCO2)CCN(C(=O)Nc2cccc(SC)c2)CC1 (configuration not stated),i,i,10.9,i,9.2,i,i
COCC#Cc1ccc(CC[C@H]2O[C@H]3CC[C@H](CO)O[C@H]3C[C@H]2n2cc(C(C)(C)O)nn2)cc1,i,nt,nt,i,i,nt,nt
COc1cccc(C=NNC(=O)CSc2nc3ccccc3[nH]2)c1O,i,nt,nt,i,10.2,i,i
C=CCN1C(=O)[C@@H](CC(=O)N2CCCCC2)[C@]2(C(=O)OC)CCCCC=C12,i,nt,nt,i,i,nt,nt
CN(C)c1ccc(/C=C2\SC(=S)N(Nc3ncc(C(F)(F)F)cc3Cl)C2=O)cc1,i,i,i,i,i,nt,nt
CC(C)Cn1cnc2c(Sc3c([N+](=O)[O-])ncn3C)nc(N)nc21,i,i,i,i,9.4,i,i
O=C(Nc1nc2ncccn2c1-c1ccccc1)C1CC1,i,nt,nt,i,i,nt,nt
Cc1nc2c(OCc3cc(Cl)cc(Cl)c3)cccn2c1N(C)C(=O)CCC1CCCC1,i,i,nt,i,11.0,i,10.2
O=C(c1ccc(Cl)c(Cl)c1)N1CCN(c2ccnc3cc(Cl)ccc23)CC1,i,nt,nt,i,i,nt,nt
CCCC(=O)N1CC2(C)CN(C(=O)CCC)CC(CCC)(C1)C2=O,i,i,i,i,12.3,i,i
C=CCC[C@@H](Cc1ccc(F)cc1)C(=O)OC[C@H](C)NC(=O)[C@@H](CC=C)CC(=O)N(CCO)Cc1ccccc1,i,i,i,i,9.8,i,i
CCN(CC(=O)Nc1c(F)cccc1F)C(=O)c1ccc(S(=O)(=O)N2CCC(C)CC2)cc1,i,i,i,i,10.5,i,i
COC(=O)[C@H]1C[C@]2(C(/C=C(\C)CCC=C(C)C)S(=O)(=O)c3ccccc3)c3ccccc3N[C@H]2N1 (some centres not stated),i,nt,nt,i,i,nt,nt
CC(C)C[C@H]1COc2cc(Br)ccc2S(=O)(=O)N1Cc1cccc(Cl)c1,i,nt,nt,i,i,nt,nt
CCOc1ccccc1NS(=O)(=O)c1ccc(-c2cnc(C3CC3)o2)cc1,i,i,i,i,9.9,i,i
CC12CCC(C(=O)NC(c3ccccc3)c3ccccc3)(OC1=O)C2(C)C (configuration not stated),i,i,i,i,9.1,i,i
O=C(CCC(=O)OCC(=O)c1ccccc1)Nc1cccc2cccnc12,i,i,i,i,8.7,i,i
COc1ccccc1C1N(c2ccc(Cl)cc2)C(=O)C2CCCN21 (configuration not stated),i,i,i,i,9.8,i,i
Cn1c(=O)c2c(ncn2CC(=O)Nc2nc(-c3ccc(F)c(F)c3)cs2)n(C)c1=O,i,i,i,i,8.8,i,i
CC(C)c1cccc(-c2csc(C(O)c3ccc(F)c(F)c3)n2)c1 (configuration not stated),i,i,nt,i,11,24,15
CN(c1cccc(NC(=O)CN(c2cccc(Cl)c2)S(=O)(=O)c2ccc(Cl)cc2)c1)S(C)(=O)=O,i,i,i,i,11.3,30.8,16.3
SMILES,ADAM10 inh,FAS-TE inh,NR3A LBD binder,sPLA2-III inh,ADAM17 inh,ADAM10 ctr,ADAM17 confirm
CCc1ccc(NC2=CC(=O)C(=O)c3ccccc32)cc1,i,i,i,i,i,nt,nt
O=C(NC(=S)NCc1cccnc1)c1ccccc1[N+](=O)[O-],i,i,i,i,i,nt,nt
CC(C)c1ccc(S(=O)(=O)Nc2ccc3c(c2)OCO3)cc1,i,i,i,i,12,i,i
COc1ccc(-c2cn[nH]c2-c2ccc(OCc3ccc([N+](=O)[O-])cc3)cc2O)cc1OC,i,i,15.3,i,9.8,25.2,13.9
CCOC(=O)C(C(=O)N1CCOCC1)C1CCCCC1 (configuration not stated),i,i,i,i,i,nt,nt
Cc1ccc(NC(=O)CN(C)C(=O)COC(=O)/C=C/c2cccs2)cc1,i,i,i,i,i,nt,nt
O=C(Oc1cccc(NC(=O)c2cccs2)c1)c1cccc(S(=O)(=O)N2CCCC2)c1,i,i,i,i,11.2,26.5,16.5
Cc1cccc2cc(C3CC(c4ccco4)=NN3S(=O)(=O)c3ccccc3)c(Cl)nc12 (configuration not stated),i,i,i,i,9.4,19.8,12.2
CN(C)c1ccc(C=NC(CO)C(O)c2ccc([N+](=O)[O-])cc2)cc1 (configuration not stated),i,i,i,i,i,nt,nt
Cc1nc2ncccn2c1-c1csc(Nc2ccccc2)n1,i,i,i,i,i,nt,nt
COc1ccccc1NS(=O)(=O)c1cc(NC(=O)c2cccs2)ccc1N1CCCC1,i,i,i,i,10.2,i,i
COC(=O)c1cc2c(c3c4cc(OC)ccc4n(S(=O)(=O)c4ccc(C)cc4)c13)C(=O)N(C)C2,i,nt,nt,i,i,nt,nt
CCOC1=C2[C@@H](CN(S(=O)(=O)c3ccc(C)cc3)[C@H]2c2cccc3ccccc23)[C@H]2C(=O)N(CC)C(=O)[C@H]2C1,i,i,nt,i,i,nt,nt
Cc1ccccc1CN1CCCCC(NC(=O)c2ccc(F)c(F)c2)C1=O (configuration not stated),i,nt,nt,i,i,nt,nt
COc1ccccc1-c1cccc2[nH]c3c(c12)CCN1C(=O)[C@H]2[C@H](C)ON(C)[C@H]2C[C@@H]31,i,nt,nt,i,i,nt,nt
Cc1ccc(NC(=O)CCC(=O)N/N=C/c2ccc(O)cc2O)cc1,i,i,i,i,i,nt,nt
Cc1[nH]c2ccccc2c1CC(=O)Nc1ccc(Nc2cccnc2)c(-c2cc(C(F)(F)F)cc(C(F)(F)F)c2)c1,i,nt,nt,i,i,nt,nt
Cc1ccc(S(=O)(=O)N2CCN(c3ccc(C(F)(F)F)cc3[N+](=O)[O-])CC2)cc1,i,i,i,i,10,22,11
CCCCOCCCNC(=O)C[C@H]1C[C@@]2(C(=O)OC)C(=C[C@H](C3CCCC3)O[C@@H]2C)N(Cc2ccccc2)C1=O,i,nt,nt,i,i,nt,nt
O=S(=O)(c1ccccc1F)N1CCC(c2nc3ccccc3o2)CC1,i,nt,nt,i,9.1,i,i
COc1ccc(OC)c(Nc2ccc(Nc3cc(OC)ccc3OC)nn2)c1,i,i,i,i,18,i,i
O=S1(=O)CCN(Cc2ccc(Cl)cc2)CC1,i,i,i,i,9.2,i,i
O=C(c1ccc(Br)cc1)c1cc([N+](=O)[O-])ccc1N1CCOCC1,i,i,i,i,i,nt,nt
COC(=O)C[C@H]1CC[C@H]2[C@H](COc3ccc(NC(=O)Nc4ccccc4F)cc3C(=O)N2C)O1,i,nt,nt,i,i,nt,nt
C[C@@H]1CN([C@@H](C)CO)C(=O)CCCn2cc(nn2)CO[C@H]1CN(C)C(=O)Nc1cccc(F)c1,i,nt,nt,i,i,nt,nt
